# Measurements from PubChem BioAssay.
# Values joined by “and” are separate entries in the source; they are usually repeats but may differ in a detail not shown here. Identical values can stand only once. For part of these data: Potency and affinity values are given separately. Active and inactive are the calls of the source.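 Rule for the calls, unless noted: active = thallium flux through the channel raised or lowered by more than 3 SD from vehicle-only wells, actives on both sides; inactive = the rest.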
# Legend:
# [1] = polyglutamine-triggered caspase-3 activation inhibitors, cell-based (AID 1583); settings: polyglutamine-induced caspase-3 activation, cell assay; stronger effect = higher value;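 tested at 10 µM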
# [2] = suppressors of polyQ aggregation in yeast, 75Q-TubU reporter (AID 1593); settings: Yeast 75Q polyglutamine aggregation reporter
# [3] = rescue of polyQ-huntingtin neuronal dysfunction in worms, whole organism, C. elegans mechanosensory neurons, N-terminal huntingtin (AID 1599); settings: touch response, stronger effect = higher value
# [4] = inhibitors of mitochondrial cytochrome c release, biochemical, purified mitochondria (AID 1603); settings: stronger effect = lower value;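 note: mouse liver mitochondria challenged with calcium chloride; signal normalized to the plate average as 100%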
# [5] = inhibitors of polyQ protein aggregation (AID 1604); settings: polyglutamine-induced protein aggregation inhibition assay; stronger effect = higher value; tested at 2.5 µM
# [6] = enhancers of glutamate uptake in motor neurons, MN-1 cell line (AID 1612); settings: MN-1 motor neuron cells, stronger effect = higher value;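 note: tested at 1 µM final; 0% = mean of DMSO vehicle wells on each plate; positive means more glutamate uptake than control and negative means less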
# [7] = suppressors of polyglutamine aggregation in yeast, 75Q-TubH (AID 1616); settings: S. cerevisiae 75Q-TubH polyglutamine aggregation suppression; stronger effect = higher value
# [8] = hESC survival regulators, cell-based (AID 493140; call rule not given here;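 note: cells exposed to compounds for four days before counting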); settings: human embryonic stem cell survival screen; stronger effect = higher value
# [9] = tested on: Neuropilin-2 / VEGF-C interaction (human); assay: inhibitors of NRP2–VEGF-C binding, biochemical, microplate binding format, z-score (AID 743281; call rule not given here); settings: microplate NRP2/VEGF-C binding assay; stronger effect = lower value
# [10] = modulation of C. elegans fzo-1 (AID 1259413; call rule not given here;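 note: fzo-1 mutant C. elegans worms in liquid wells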); settings: C. elegans fzo-1 modulator screen, mean read-out; stronger effect = higher value
# F380Y/beta2Delta = assay: modulators of BK channel variants, profiling panel, selectivity assay, cell-based, U2OS BacMam, thallium flux, beta subunits (AID 1259406); settings: at 30 µM;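 note: initial slope of Thallos dye fluorescence rise after thallium is added; log ratio against the mean of 0.3% DMSO vehicle wells on the same plate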
# [11] = molecular target: Calcium-activated potassium channel subunit alpha-1 (Homo sapiens) + Leucine-rich repeat-containing protein 26 (Homo sapiens) (UniProt Q12791+Q2I0M4); assay: as above; settings: F380Y/Slo1WT/gamma1, at 30 µM
# Calcium-activated potassium channel subunit alpha-1 (Homo sapiens) + Leucine-rich repeat-containing protein 26 (Homo sapiens), sequence (Q2I0M4 whole entry, looked up, one chain of several): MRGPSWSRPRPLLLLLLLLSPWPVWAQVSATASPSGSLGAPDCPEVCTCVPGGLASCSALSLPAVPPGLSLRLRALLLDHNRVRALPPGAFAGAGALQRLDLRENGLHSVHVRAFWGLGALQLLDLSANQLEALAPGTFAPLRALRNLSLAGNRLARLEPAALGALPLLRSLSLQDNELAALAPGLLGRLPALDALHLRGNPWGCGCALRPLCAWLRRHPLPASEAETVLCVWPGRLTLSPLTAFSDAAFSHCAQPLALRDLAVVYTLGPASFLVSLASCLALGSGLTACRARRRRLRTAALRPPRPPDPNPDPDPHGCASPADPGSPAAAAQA
# R275C = assay: as above; settings: at 30 µM
# R275C/beta1 = assay: as above; settings: at 30 µM
# R275C/beta2Delta = assay: as above; settings: at 30 µM
# [12] = viability rescue of complex I mutant cybrids, primary screen, cell-based, galactose medium, ATP luminescence (AID 1645843;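 active = z-score of at least 1.8 in each of two replicates, scored against plate mean and spread of sample wells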;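 note: positive z means more ATP and so rescue of galactose-driven cybrid death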); settings: complex I mutant cybrid cells, 72 h, stronger effect = higher value
# F380Y/beta1 = assay: modulators of BK channel variants, profiling panel, selectivity assay, cell-based, U2OS BacMam, thallium flux, beta subunits (AID 1259406); settings: at 30 µM;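 note: initial slope of Thallos dye fluorescence rise after thallium is added; log ratio against the mean of 0.3% DMSO vehicle wells on the same plate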
# F380Y/beta4 = assay: as above; settings: at 30 µM
# R275C/beta4 = assay: as above; settings: at 30 µM
# R275C/Slo1WT/beta2 = assay: as above; settings: at 30 µM
Structure (SMILES),inhibition [1],score [2],rescue above control [3],cytochrome c release ratio [4],inhibition of aggregation [5],glutamate uptake change [6],aggregation suppression score [7],survival [8],z-score [9],mean signal [10],log fold change Tl+ flux (F380Y/beta2Delta),log fold change Tl+ flux [11],log fold change Tl+ flux (R275C),log fold change Tl+ flux (R275C/beta1),log fold change Tl+ flux (R275C/beta2Delta),z-score [12],log fold change Tl+ flux (F380Y/beta1),log fold change Tl+ flux (F380Y/beta4),log fold change Tl+ flux (R275C/beta4),log fold change Tl+ flux (R275C/Slo1WT/beta2)
COc1ccc2c(c1)c(CC(=O)O)c(C)n2C(=O)c1ccc(Cl)cc1,24.4%,-1.46,-5.76,0.82,-6.06%,7.33%,0.0101,13.2 (inactive),0.68 (inactive),244 (inactive),0.11 (active),0.0683 (inactive),0.074 (inactive),0.196 (active),0.128 (active),–,–,–,–,–
CC(=O)OCC(=O)[C@@]12OC(C)(C)O[C@@H]1C[C@H]1[C@@H]3C[C@H](F)C4=CC(=O)C=C[C@]4(C)[C@@]3(F)[C@@H](O)C[C@@]12C,–,–,–,–,–,–,–,3.25 (inactive),–,–,-0.00446 (inactive),0.00932 (inactive),-0.038 (inactive),-0.00722 (inactive),-0.0403 (inactive),0.355 (inactive),0.0412 (inactive),0.048 (inactive),0.0407 (inactive),0.0498 (inactive)
O=C1N=C(O)CN1/N=C/c1ccc(-c2ccc([N+](=O)[O-])cc2)o1,24%,1.7,-1.39,0.66,71.6%,-2.24%,1.1,28.9 (inactive),–,232 (inactive),–,–,–,–,–,-0.315 (inactive) and -0.365 (inactive),–,–,–,–
CNC(=O)Oc1ccc2c(c1)[C@]1(C)CCN(C)[C@@H]1N2C,8.95%,1.22,1.05,1.08,39.4%,-18.2%,1.03,7.25 (inactive),–,–,–,–,–,–,–,-0.835 (inactive) and -0.865 (inactive),–,–,–,–
Cc1c(OCC(F)(F)F)ccnc1CS(=O)c1nc2ccccc2[nH]1 (stereo not drawn),-8.62%,0,4.9,0.73,29.4%,-0.46%,-0.00244,14.6 (inactive),0.0966 (inactive),250 (inactive),–,–,–,–,–,-1.12 (inactive) and -0.8 (inactive) and -0.405 (inactive),–,–,–,–
CN(C)CCN(Cc1ccccc1)c1ccccn1,16.8%,1.31,2.67,1.13,79.6%,-25.1%,1.09,–,-0.192 (inactive),272 (inactive),-0.027 (inactive),0.0226 (inactive),0.027 (inactive),0.0111 (inactive),-0.0395 (inactive),0.73 (inactive),–,–,–,–
COc1cc2nc(N3CCN(C(=O)c4ccco4)CC3)nc(N)c2cc1OC,16.5%,1.21,-0.41,1.07,70.4%,-22.2%,1.01,0.667 (inactive),0.105 (inactive),236 (inactive),-0.00919 (inactive),0.00974 (inactive),-0.0502 (inactive),-0.0587 (inactive),-0.0145 (inactive),–,–,–,–,–
C[C@@H](O)[C@H]1C(=O)N2C(C(=O)O)=C(S[C@@H]3CN[C@H](C(=O)N(C)C)C3)[C@H](C)[C@H]12,–,–,–,–,–,–,–,4.17 (inactive),-0.132 (inactive),272 (inactive),-0.00534 (inactive),-0.0284 (inactive),-0.0931 (inactive),-0.0201 (inactive),-0.042 (inactive),1.23 (inactive),0.00288 (inactive),-0.00589 (inactive),0.0148 (inactive),-0.00332 (inactive)
COc1ccccc1N1CCN(CCCNc2cc(=O)n(C)c(=O)n2C)CC1,–,–,–,–,–,–,–,5.83 (inactive),-0.551 (inactive),262 (inactive),-0.00368 (inactive),-0.00786 (inactive),-0.0421 (inactive),0.0413 (inactive),0.0288 (inactive),0.56 (inactive) and 1 (inactive) and -0.025 (inactive),–,–,–,–
Nc1c2c(nc3ccccc13)CCCC2,-14.1%,1.21,-13.1,0.63,38.8%,4.59%,1.23,6.42 (inactive),-0.542 (inactive),215 (inactive),-0.00945 (inactive),0.00974 (inactive),0.0238 (inactive),-0.0128 (inactive),-0.0194 (inactive),–,–,–,–,–
